# Where a name gives a salt, the structure may show the parent alone. The full ranking holds about 1,000 compounds; the median of “cFRET/donor change relative to DMSO, normalised to beta-lapachone positive control (supercomplex I-IV assembly)” is about 0.18, and the lowest 2% start at about -1. Only a selection was taken, and the lowest values are over-represented in it overall.
# System: C2C12 (NDUFB8-AcGFP / COX8A-DsRed-Monomer FRET reporter)
# Assay: cFRET/donor change relative to DMSO, normalised to beta-lapachone positive control (supercomplex I-IV assembly) (fraction of beta-lapachone effect); higher = more respiratory supercomplex assembly
# Settings: 40 µM; 24 h
# Experimental: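 Cells were treated with 40 uM compound for 24 h and imaged on an IN Cell Analyzer 6000. Corrected FRET was divided by donor signal (cFRET/donor) and measured in two replicate experiments. The score is (mean cFRET/donor of compound - mean DMSO) / (mean beta-lapachone 40 uM - mean DMSO). Compounds flagged for prominent cell death, abnormal morphology or decreased cell number were excluded.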
row,SMILES,cFRET/donor change
1,O=C(CCCCCN1CCN(c2ccccc2-c2ccccc2)CC1)NC1CCCc2ccccc21 (configuration not stated) [LP 12 hydrochloride hydrate],1.51
2,O=C1c2c(O)ccc(O)c2C(=O)c2c(NCCNCCO)ccc(NCCNCCO)c21 [Mitoxantrone],0.111
3,"Cc1cn(C2C=CC(CO)O2)c(=O)[nH]c1=O (configuration not stated) [2',3'-didehydro-3'-deoxythymidine]",0.515
4,OC(CCN1CCCCC1)(c1ccccc1)C1CC2C=CC1C2 (configuration not stated) [Biperiden hydrochloride],0.472
5,CC1CCN=C(N)S1 (racemic) [(±)-AMT hydrochloride],0.00413
6,O=C(Nc1ccc2[nH]ncc2c1)C1CCC1 [Rhodblock 6],0.156
7,C[C@H](c1ccc(F)cc1CCCC(=O)O)N(c1cc(F)ccc1F)S(=O)(=O)c1ccc(Cl)cc1,0.476
8,CS(=O)(=O)c1ccc(-n2nc(C(F)(F)F)cc2-c2ccc(F)cc2)cc1,0.187
9,NCCC[C@](N)(C(=O)O)C(F)F (racemic) [DL-alpha-Difluoromethylornithine hydrochloride],0.232
10,"Cn1c(=O)c2[nH]c(-c3ccccc3)nc2n(C)c1=O [1,3-Dimethyl-8-phenylxanthine]",-1.5
11,Nc1nc2ccc(Cl)cc2c2nc(-c3ccco3)nn12,0.163
12,"Clc1ccc(C(c2ccccc2Cl)C(Cl)Cl)cc1 (configuration not stated) [1-(2-Chlorophenyl)-1-(4-chlorophenyl)-2,2-dichloroethane]",0.237
13,CCCCCCCCCCCCCCC[C@H](O)[C@H](N)CO (racemic) [DL-erythro-Dihydrosphingosine],0.48
14,CO[C@H]1O[C@@H]2O[C@@]3(C)CC[C@H]4[C@H](C)CC[C@@H]([C@H]1C)[C@@]24OO3 [Artemether],0.954
15,"CC(C)NCC(O)c1ccc(O)c(O)c1 (single isomer, unassigned; (-)) [(-)-Isoproterenol hydrochloride]",0.53
16,c1ccc2c(c1)CC(N1CCN(c3cccc4c3OCCO4)CC1)C2,0.201
17,CCCOc1ccccc1-c1nc2[nH]nnc2c(=O)[nH]1 [Zaprinast],0.225
18,C=C1C[C@@]23CC[C@H]4[C@@](C)(CCC[C@@]4(C)C(=O)O[C@@H]4O[C@H](CO)[C@@H](O)[C@H](O)[C@H]4O)[C@@H]2CC[C@]1(O[C@@H]1O[C@H](CO)[C@@H](O)[C@H](O)[C@H]1O[C@@H]1O[C@H](CO)[C@@H](O)[C@H](O)[C@H]1O)C3 [Stevioside],0.0782
19,CCCC(CCC)C(=O)O[C@H]1C[C@H]2CC[C@@H](C1)[N+]2(C)C [Anisotropine methyl bromide],0.0542
20,NS(=O)(=O)C#Cc1ccccc1 [Pifithrin-mu],0.551
21,"NC(N)=NC(=O)c1nc(Cl)c(N2CCCCCC2)nc1N [5-(N,N-hexamethylene)amiloride]",0.351

row,SMILES,cFRET/donor change
1,NCCS(=O)(=O)O [Taurine],-0.02
2,NC1CONC1=O (racemic) [DL-Cycloserine],0.397
3,CN(C)c1cc2c(Nc3ccc4c(cnn4Cc4ccccc4)c3)ncnc2cn1,-7.46
4,c1cnc2cc3c(cc2n1)[C@@H]1CNC[C@H]3C1 [Varenicline tartrate],0.22
5,N[C@H](C(=O)O)[C@H](Cc1ccccc1)C(=O)O [L-Beta-threo-benzyl-aspartate],-0.122
6,CC(=O)NC[C@H]1CN(c2ccc(N3CCOCC3)c(F)c2)C(=O)O1 [Linezolid],0.372
7,NCCCS(=O)(=O)O [3-Amino-1-propanesulfonic acid sodium],-2.05
8,O=C1Nc2ccc(I)cc2/C1=C/c1cc(Br)c(O)c(Br)c1,-3
9,O=c1ccc2ccc(O)c(O)c2o1 [Daphnetin],0.438
10,O=c1cc(-c2ccc(O)cc2)oc2cc(O)cc(O)c12 [Apigenin],-1.74
11,CCOc1nc2cccc(C(=O)OC(C)OC(=O)OC3CCCCC3)c2n1Cc1ccc(-c2ccccc2-c2nn[nH]n2)cc1 (configuration not stated) [Candesartan cilexetil],0.942
12,COc1cc2ncnc(Nc3cccc(Cl)c3)c2cc1OC [Tyrphostin AG 1478],0.19
13,Cc1cc(C)c(/C=C2\C(=O)Nc3ccccc32)[nH]1,-2.59
14,CN(C)C[C@H](O)Cn1c2ccc(Br)cc2c2cc(Br)ccc21 (racemic) [Wiskostatin],0.951
15,C=C(c1ccc(C(=O)O)cc1)c1cc2c(cc1C)C(C)(C)CCC2(C)C [Bexarotene],0.499
16,O=C1c2c(O)cc(O)cc2O[C@H](c2ccc(O)c(O)c2)[C@H]1O (racemic) [(±)-Taxifolin],0.226
17,CN1CCC[C@@H]1Cc1c[nH]c2ccc(CCS(=O)(=O)c3ccccc3)cc12 [Eletriptan hydrobromide],0.314
18,COc1ccc(-c2cc(=O)c3c(O)c(OC)c(OC)cc3o2)cc1O [Eupatorin],0.395
19,O=C1NC(=O)/C(=C\c2ccc3nccnc3c2)S1,2.84
20,Cc1c(-c2ccc(-c3ccccc3F)cc2)nc2ccc(F)cc2c1C(=O)O [Brequinar sodium salt hydrate],0.431
21,CCCCC#Cc1nc(NC)c2ncn([C@@H]3O[C@H](CO)[C@@H](O)[C@H]3O)c2n1,0.242
